A selection: hits, their analogues and other compounds. The true share with any hit is near 9.5%.
Pf growth 96h: P. falciparum growth inhibition at 96 hour, primary screen for plastid delayed-death inhibitors; P. falciparum luciferase reporter growth, 96 h; Potency, µM (highest dose often 28.7 µM), without a hit: at the top dose activity change, negative = inhibition, most hits filed as inhibitors; 320,000 compounds, 6.9% hits; further: on the % scale 0 is the no-effect control and ±100 the full control effect
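Compounds incubated with erythrocytes infected by luciferase-expressing P. falciparum (2% hematocrit, 0.05% parasitemia final) for 96 hours, 37 C in 5% CO2. Growth inhibition scored as decreased luciferase luminescence.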
NS1 inh: inhibitors of influenza NS1 protein function; Potency, µM (titrated, usually from 46.1 µM), without a hit: at the top dose activity, positive = more growth; 270,000 compounds, 0.4% hits; AID 2326; calls by dose curve; further: actives are rising curves; nearly all actives have a fitted effect of over 50% in size
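Growth recovery, yeast-based: influenza A NS1 expressed in S. cerevisiae causes slow growth, and suppressors are detected by OD600. The parent strain without NS1 is used as positive control.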
RE007 growth inh: less growth of the S. pombe RE007 Vpr strain | S. pombe RE007 Vpr strain, BacTiter-Glo ATP luminescence, 24 h | Potency, µM (top dose mostly 92.2 µM), inactives show at the top dose activity change, negative = less growth, actives largely listed as inhibitors | 360,000 compounds, 0.21% hits | AID 651644; active means well fitted falling curve with a large enough effect; inconclusive means small, poorly fitted or top-dose-only effect; inactive means no such curve, though single readings can be large or run the other way; further: on the % scale 0 is the no-effect control and ±100 the full control effect; nearly all actives have a fitted effect of over 50% in size
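Fission yeast RE007 carrying one integrated HIV-1 vpr copy, seeded at OD 0.01 in PMG+AL medium with 23 nL pinned compound. Grown 24 h at 30 degrees; viability read by BacTiter-Glo luminescence after 5 min.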
Pf growth 48h: P. falciparum growth inhibition at 48 hours (one generation); P. falciparum luciferase growth in erythrocytes, 48 h; Potency, µM (series often up to 28.7 µM), inactives show at the top dose activity change, negative = inhibition, usual class: inhibitors; 310,000 compounds, 5.9% hits; further: on the % scale 0 is the no-effect control and ±100 the full control effect
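Luminescence readout; reporter = integrated firefly luciferase in P. falciparum. RBC culture at 2% hematocrit, 0.1% parasitemia final, 37 C/5% CO2; decreased signal taken as growth inhibition.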
SARS PLP yeast: blocks SARS-CoV papain-like protease in a yeast assay; S. cerevisiae expressing SARS-CoV PLpro, growth rescue; Potency, µM (titrated, usually from 32.9 µM), for inactives: at the highest dose activity, positive = growth rescue, hits mostly activators; 330,000 compounds, 0.19% hits; calls by dose curve; further: 0% is about no effect; nearly all actives have a fitted effect of over 55% in size
Active calls of the source: *; ? = inconclusive; . = no result shown; ! = not confirmed by another sample; [ ] = remark or other dose. Unless noted, the call rests on the fitted dose curve; in most records, active means well fitted inhibition curve with a large enough effect; inconclusive means small, poorly fitted or top-dose-only effect, or another doubt; inactive means no such curve, though single readings can be large or run the other way. Potency means the concentration at half of the fitted maximal effect.

SMILES | Pf growth 96h | NS1 inh | RE007 growth inh | Pf growth 48h | SARS PLP yeast
N#CCC(=O)c1ccccc1Oc1ccc(Cl)cc1 | 70.7% | . | 0.8% | 35.5% | -4.1%
O=C1NC[C@H](CCCCN2CCN(Cc3ccccc3)C(=O)C2=O)N(CCC2CCCCC2)C1=O | . | . | -2.0% | . | .
COc1ccc(C2/C=C\CN3CCC[C@H]3C(=O)N2Cc2ccc(F)cc2)cc1 (stereo partly specified) | . | . | -7.1% | . | 4.1%
COC(=O)c1ccc2c(=O)n(CC3CCCO3)c(SCC(=O)Nc3ccc(OC)cc3OC)nc2c1 (stereo unspecified) | ? | 5.2% | -0.3% | 6.57µM* | 0.4%
CCN(CC)CCNC1=CC(=O)OC12CCCCC2 | 14.7µM* | 1.0% | 4.1% | 11.3% | 8.7%
CCC(C)/C=C(C)/C=C/C1=CC2=C(Cl)C(=O)C(C)(OC(C)=O)C(=O)C2=CO1 (stereo unspecified) | 9.28µM* | 8.8% | -12.6% | ? | 5.2%
Nc1c(C(=O)NCc2ccco2)c2nc3ccccc3nc2n1CCc1ccc(F)cc1 | ? | ? | -10.2% | . | 12.5%
O=C(Nc1cccc(Cl)c1)Nc1ccnc(-c2cccnc2)n1 | -18.8% | 4.0% | -6.6% | 10.4µM* | 1.3%
CCN(CC(=O)Nc1ccc(NC(C)=O)cc1)C(=O)c1cccc(S(=O)(=O)N2c3ccccc3CC2C)c1 (stereo unspecified) | ? | . | 4.8% | ? | 1.8%
O=C(CCN1C(=O)C2C3CC(C(Br)C3Br)C2C1=O)OCC(=O)c1cccc([N+](=O)[O-])c1 (stereo unspecified) | 38.6% | -1.2% | -4.0% | 22.0% | 0.2%
CCCCc1nc2cc(C(=O)NCc3cc(C)n(C)n3)ccc2o1 | 1.9% | -9.9% | 24.4% | 17.1% | 2.0%
COC(=O)c1ccccc1NC(=O)c1ccc(COc2ccc(C)c(C)c2)o1 | 105.9% | 24.5% | -13.4% | ? | -1.5%
CC(=O)OCCCNc1cc(SCc2ccco2)c2nonc2c1[N+](=O)[O-] | 2.33µM* | -0.1% | -13.3% | 1.7% | 18.1%
CCN1CCN(Cc2cc(Br)cc(Br)c2O)CC1 | . | ? | -1.3% | 1.65µM* | -6.2%
O=S(=O)(c1ccc(-c2nnc(SCc3nnc(-c4ccccc4)o3)o2)cc1)N1CCCC1 | 88.2% | 7.7% | 10.1% | ? | -3.4%
COc1ccc(C(=O)c2ccccc2)c(O)c1 | 15.1µM*! | 4.2% | -17.3% | ? | -2.8%
Cc1ccc(S(=O)(=O)N(CC(=O)N2CCN(c3ccc(F)cc3)CC2)C2CCCCC2)cc1 | 11.2% | 4.3% | 23.2% | ? | -9.7%
C=C(CCO)C1=CCN(S(=O)(=O)C(C)(C)C)[C@H]1CCO | . | . | -16.3% | . | .
COc1ccc(C2C3=C(CC(C)(C)CC3=O)N(C)C3=C2C(=O)CC(C)(C)C3)cc1OC | 13.1µM* | 5.5% | -27.5% | 16.3% | 8.9%
COc1cc(/C=N/NC(=O)c2ccccn2)ccc1OC(=O)c1cccs1 | ? | -11.8% | -10.2% | 50.7% | -5.8%
CCC(C)C(N)C(=O)O (stereo unspecified) | -6.6% | . | . | -3.7% | .
O=[N+]([O-])c1cccc(COc2ccccc2CN2CCCC2)c1 | . | . | -18.5% | . | .
O=C(C[n+]1ccccc1)N/N=C/c1ccc(Br)cc1 | 2.94µM* | . | -0.8% | 10.4µM* | 0.8%
Fc1ccc(N2CCN(Cc3cc4c(cc3Br)OCO4)CC2)cc1 | ? | -6.4% | -13.3% | 209.3% | 11.6%
COc1ccc(Cl)cc1NC(=O)NNC(=O)C(=O)Nc1ccc(F)cc1 | . | . | 1.1% | . | .
SMILES | Pf growth 96h | NS1 inh | RE007 growth inh | Pf growth 48h | SARS PLP yeast
Cc1c(CC(=O)N2C[C@H]3C[C@@H](C2)c2cccc(=O)n2C3)c(=O)oc2cc(O)c(Cl)cc12 | 67.7% | -1.6% | 0.0% | 20.2% | 0.2%
CCOC(=O)C1(CCc2ccccc2)CCN(Cc2ccc(OC)cc2)CC1 | ? | -4.8% | 4.2% | ? | -0.5%
COc1cccc(-c2csc(N3CCN(C(=S)Nc4ccccc4OC)CC3)n2)c1 | ? | 4.9% | 2.6% | ? | -1.7%
Cc1c(C(=O)c2ccc(Cl)cc2Cl)cnc2cc3c(cc12)OCO3 | 13.1µM* | 18.8% | 10.4% | 8.28µM* | -20.2%
N=c1ccn(CC(=O)c2ccc(-c3ccccc3)cc2)cc1 | ? | -5.5% | ? | 0.828µM* | -1.5%
CN(CC(=O)Nc1ccccc1C(F)(F)F)C(=O)Cc1ccc(S(=O)(=O)N2CCOCC2)s1 | 1.4% | . | -4.8% | -0.2% | 18.1%
O=C(CCNC(=O)c1ccc(Br)cc1)NCCCN1CCCC1=O | 19.3% | . | -1.2% | -6.0% | 2.0%[6.58 µM]
O=C(c1cnc2c(c1)COc1ccc(Cl)cc1-2)c1ccccc1O | 0.4% | 8.1% | 10.5% | ? | -12.2%
Clc1cc2cccnc2c2ccccc12 | 1.1% | -2.2% | -0.1% | 6.4% | -24.9%
COc1ccccc1C(CNC(=O)c1cccc(S(=O)(=O)N2CCCc3ccccc32)c1)N(C)C (stereo unspecified) | . | . | 1.7% | . | .
CCCCCCSc1nsc(NC(=O)CC(C)C)n1 | ? | -24.6% | 7.6% | 22.7% | -4.0%
CCCSc1nsc(NC(=O)CC)n1 | 8.28µM* | -1.4% | -7.2% | 176.4% | -0.4%
CCNc1nc(NCC)n2c(SCC(=O)Nc3cccc(Cl)c3)nnc2n1 | 5.22µM* | . | 2.4% | 11.7µM* | 8.4%
CCCNC(=O)N1CCN(S(=O)(=O)c2ccc3c(c2)OCCO3)CC1 | -18.6% | . | -11.5% | ? | 0.4%
Cc1cc(=O)oc2c(C(=O)/C=C/c3ccccc3)c(O)ccc12 | . | -2.5% | -1.6% | 5.86µM* | -5.2%
CCN(C(=O)C1CCN(c2nc(-c3ccc(OC)cc3)no2)CC1)c1ccc(OC)cc1 | 1.8% | -23.1% | 11.8% | 9.28µM* | -1.5%
Cn1c(SCC(=O)N(C2CCCCC2)C2CCCCC2)nnc1-c1cccs1 | . | -7.2%[9.22 µM] | 11.7% | 11.7µM* | 2.8%
COc1cccc(-c2csc(N3CCN(C(=S)Nc4ccccc4Cl)CC3)n2)c1 | ? | 7.9% | 16.5% | 13.1µM* | -7.8%
CC(C)CNC(=S)N1CCN(c2nc(-c3ccc(Cl)cc3)cs2)CC1 | 10.4µM* | -9.9% | 3.1% | -8.1% | 2.7%
OCCCN=C1CCCCC1 | . | 3.5% | . | . | .
Cc1cccc[n+]1CC(=O)c1ccc(NC(=O)c2ccccc2)cc1 | 10.9% | -16.7% | -8.1% | 2.94µM* | -2.0%
CSc1ccc(CNC(C)C(O)c2ccccc2)cc1 (stereo unspecified) | -1.7% | 1.4% | -16.9% | 1.85µM* | 0.8%
Cc1c(C)c2ccc(OC(C)C(=O)N3C[C@H]4C[C@@H](C3)c3cccc(=O)n3C4)c(C)c2oc1=O (stereo partly specified) | ? | 6.7% | 0.5% | 20.1% | 4.2%
CCCCn1c(=O)[nH]c2nc3cc(NC(C)=O)ccc3nc2c1=O | 2.3% | -3.0% | 4.6% | 14.7µM* | 0.5%
COCCCNC(=S)N1CCN(c2nc(-c3ccc(Cl)cc3)cs2)CC1 | . | . | -13.2% | . | .
CCOC(=O)c1ccc(NC(=O)c2nc[nH]c2C(=O)NCCCCNC(=O)c2[nH]cnc2C(=O)Nc2ccc(C(=O)OCC)cc2)cc1 | 1.47µM* | . | -18.7% | ? | -0.2%
CSCCC(C(=O)N1CC2(C)CC1CC(C)(C)C2)N1C(=O)c2ccccc2C1=O (stereo unspecified) | 13.1µM* | -12.5% | 4.4% | -21.9% | 2.6%
